Laboratory results reported in PubChem BioAssay AID652040 (Broad Institute, 2013).
Measured potencies and affinities stand elsewhere. Activity calls are given as the source filed them.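 How the source made its calls: active means falling luciferase signal whose fitted half-maximal concentration is at most twice the top tested dose; inconclusive means flat inhibition between 30 and 70% or a poor curve fit; inactive means the rest.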

Assay: off-target signal loss in HeLa-CEM21 co-culture – HeLa F-luc CTL cells, cherry-picked, counter-screen for HIV-1 Env fusion inhibitor project, dose response (AID 652040);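 further: 0% = median of neutral control wells and -100% = doxycycline 40 µg/mL wells; more negative values mean stronger loss of luciferase signal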
Conditions: HeLa-F-luc CTL cells with CEM21, firefly luciferase counterscreen; series mostly up to 35 µM; activity change, negative = inhibition: at the top concentration

Compound | activity change, negative = inhibition
Cn1c(=O)c2c(nc(NCCc3ccccc3)n2Cc2ccccc2)n(C)c1=O | 23.5% (inactive)
CC1CCCN(C(=O)c2ccc(S(=O)(=O)N3CCC(c4nc5ccccc5s4)CC3)cc2)C1 (stereo not drawn) | 6.01% (inactive)
CCc1cc2c(NCc3ccco3)ncnc2s1 | -14.9% (inactive)
Oc1ccc(C=NNc2ccccn2)c(O)c1 | 42.6% [at 16 µM] (inactive)
CCOC(=O)[C@]12CCC=C1N(Cc1ccc3c(c1)OCO3)C(=O)[C@H](CC(=O)NCC13CC4CC(CC(C4)C1)C3)C2 | -46.5% (inactive)
Cc1onc(-c2ccccc2)c1C(=O)Nc1ccc(Br)cc1Cl | -7.96% (inactive)
Cc1ccc(-n2nnnc2SCn2nnc3ccccc3c2=O)c(C)c1 | 6.64% (inactive)
O=C(c1cccc(S(=O)(=O)N2CCN(c3ccccc3)CC2)c1)N1CCCC(C(F)(F)F)C1 (stereo not drawn) | 27.4% (inactive)
CC(C)OCCCNc1ncnc2c1[nH]c1ccccc12 | 7.69% (inactive)
O=C(NCCCc1nc2ccccc2[nH]1)c1ccco1 | 22% (inactive)
O=C(Cc1ccc(Cl)cc1Cl)Nc1ccncc1 | -6.32% (inactive)
Cc1ccccc1-n1c(=O)c2ccccc2n2cnnc12 | 7.81% (inactive)
O=C(N/N=C/c1ccc(-n2ccnc2)cc1)c1cccs1 | 27.7% (inactive)
Cn1c(C(=O)N2CCN(c3nc4ccccc4s3)CC2)cc2sccc21 | -4.46% (inactive)
O=C(COc1ccc(-n2cnnn2)cc1)Nc1ccc(F)c(F)c1 | 7.45% (inactive)
CCN(C1CCCCC1)S(=O)(=O)c1ccc(S(=O)(=O)NCc2ccncc2)cc1 | 11.4% (inactive)
C[C@H]1NC(=O)[C@@]2(C)[C@H](c3ccccc3)[C@H]3COc4ccccc4[C@@H]3N2C1=O | 44.9% (inactive)
COCc1[nH]nc2c1C(c1ccc(F)cc1)N(Cc1ccccc1)C2=O (stereo not drawn) | 52% (inactive)
